# Results reported in PubChem BioAssay (NCATS).
# Records with an inconclusive call do not appear. Unmarked numbers belong to inactive results. Activity calls are given as the source filed them. Calls follow the shape of the dose curve; as a rule, active = well fitted inhibition curve with a large enough effect; inconclusive = small, poorly fitted or top-dose-only effect; inactive = flat fitted curve, though single readings scatter. Where a SMILES comes first, the peptide text is derived from it. [ ]: non-standard residue; d: D form. dPhe(4-Cl) = N[C@H](Cc1ccc(Cl)cc1)C(=O)O; d2Nal = N[C@H](Cc1ccc2ccccc2c1)C(=O)O; dCit = NC(=O)NCCC[C@@H](N)C(=O)O; d3Pal = N[C@H](Cc1cccnc1)C(=O)O
# Legend:
# Assay in all cases: Cytotoxic Profiling of Annotated Libraries Using Quantitative High-Throughput Screening (AID 1296008); also: nearly all actives have a fitted effect of over 60% in size
# Conditions in all cases: Five cell lines viability, CellTiter-Glo ATP luminescence, 48-72 h; max response: stronger effect = lower value
# HEK293 = tested on: HEK293
# Summary of the method: (§1)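 Cells exposed to compounds for 48 or 72 hr at 37 degrees Celsius. Viability read as ATP-coupled luminescence with CellTiter-Glo after 10 min at room temperature.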
# HaCat = tested on: HaCat
# Summary of the method: as §1
# KB-3-1 = tested on: KB-3-1
# Summary of the method: as §1
# NIH3T3 = tested on: NIH3T3
# Summary of the method: as §1
# % is scaled to controls: 0 for no effect and ±100 for the full control effect; potency is read from the fitted curve at half-maximal effect.
compound,measurement,setting,value
COC(=O)C1=CO[C@@H](O[C@@H]2O[C@H](CO[C@@H]3O[C@H](COC(=O)/C=C/c4cc(OC)c(O)c(OC)c4)[C@@H](O)[C@H](O)[C@H]3O)[C@@H](O)[C@H](O)[C@H]2O)[C@@H]2C(CO)=CC[C@H]12,max response,HEK293,0.174%
same,max response,HaCat,4.35%
same,outcome,KB-3-1,inactive
same,max response,NIH3T3,-2.41%
C[C@H](N)C(=O)N[C@@H](Cc1ccc(O)cc1)C(=O)N1CCC[C@H]1C(=O)NCC(=O)N[C@@H](CCCCN)C(=O)N[C@@H](Cc1ccccc1)C(N)=O,max response,HEK293,2.75%
same,max response,HaCat,-13.5%
same,outcome,KB-3-1,inactive
same,max response,NIH3T3,3.32%
C=C(CO[C@@H]1O[C@H](CO[C@@H]2OC[C@](O)(CO)[C@H]2O)[C@@H](O)[C@H](O)[C@H]1O)C1Cc2cc(C(C)=O)ccc2O1 (stereo not given in full),max response,HEK293,-4.65%
same,max response,HaCat,-0.415%
same,max response,KB-3-1,7.61%
same,max response,NIH3T3,3.36%
CC1(C)CC[C@]2(C(=O)O[C@@H]3O[C@H](CO)[C@@H](O)[C@H](O)[C@H]3O)CC[C@]3(C)C(=CCC4[C@@]5(C)C[C@@H](O)[C@H](O)C(C)(C)C5[C@H](O)C[C@]43C)[C@@H]2[C@@H]1O (stereo not given in full),max response,HEK293,1.53%
same,max response,HaCat,0.337%
same,outcome,KB-3-1,inactive
same,max response,NIH3T3,-3.1%
C[C@@H]1O[C@@H](O[C@H]2[C@H](O[C@H]3[C@H](O[C@H]4CC[C@@]5(C)C(CC[C@]6(C)C5CC=C5[C@@H]7CC(C)(C)CC[C@]7(C(=O)O[C@@H]7O[C@H](CO)[C@@H](O[C@@H]8O[C@@H](C)[C@H](O)[C@@H](O)[C@H]8O)[C@H](O)[C@H]7O)CC[C@]56C)C4(C)C)OC[C@H](O)[C@@H]3O)O[C@H](CO)[C@@H](O)[C@@H]2O)[C@H](O)[C@H](O)[C@H]1O (stereo not given in full),max response,HEK293,-93.1%
same,max response,HaCat,4.4%
same,outcome,KB-3-1,inactive
same,max response,NIH3T3,0.585%
CC1(C)CC[C@]2(C(=O)O[C@@H]3O[C@H](CO[C@@H]4O[C@H](CO)[C@@H](O)[C@H](O)[C@H]4O[C@@H]4O[C@H](CO)[C@H](O)[C@H](O)[C@H]4O)[C@@H](O)[C@H](O[C@@H]4O[C@H](CO)[C@@H](O)[C@H](O)[C@H]4O)[C@H]3O)CC[C@]3(C)C(=CCC4[C@@]5(C)CC[C@H](O[C@@H]6OC[C@@H](O)[C@H](O)[C@H]6O)[C@@](C)(C(=O)O)C5CC[C@]43C)[C@@H]2C1 (stereo not given in full),max response,HEK293,2.33%
same,max response,HaCat,-16.1%
same,max response,KB-3-1,4.92%
same,max response,NIH3T3,1%
CC1=CCC(C(C)(C)O[C@@H]2O[C@H](CO[C@@H]3O[C@@H](C)[C@H](O)[C@@H](O)[C@H]3O)[C@@H](O)[C@H](O)[C@H]2O)CC1 (stereo not given in full),max response,HEK293,2.02%
same,max response,HaCat,1.99%
same,outcome,KB-3-1,inactive
same,max response,NIH3T3,2.56%
O=[N+]([O-])c1cn2c(n1)OCC(OCc1ccc(OC(F)(F)F)cc1)C2 (stereo not given),max response,HEK293,-14.5%
same,max response,HaCat,-6.12%
same,max response,KB-3-1,-10.4%
same,max response,NIH3T3,0.653%
C=CC(C)(O)CC/C=C(\C)C(=O)OC1C(O)C(CO)OC(OC(=O)C23CCC(C)(C)CC2C2=CCC4C5(C)CCC(OC6OC(COC7OCC(OC(C)=O)C(O)C7OC7OC(COC(C)=O)C(O)C(O)C7O)C(O)C(O)C6O)C(C)(C)C5CCC4(C)C2(C)C(O)C3O)C1OC1OCC(OC2OCC(O)C(OC3OCC(O)C(O)C3O)C2O)C(O)C1O (stereo not given),max response,HEK293,-3.37%
same,max response,HaCat,-19.8%
same,max response,KB-3-1,4.25%
same,max response,NIH3T3,-2.07%
CC1C(=O)OCC2=CCN3CCC(OC(=O)C(C)(O)C1(C)O)C23 (stereo not given),max response,HEK293,-9.35%
same,max response,HaCat,-22.6%
same,outcome,KB-3-1,inactive
same,max response,NIH3T3,-32%
Cc1onc(C(=O)N2CCN(C(c3ccc(Cl)cc3)c3ccc(Cl)cc3)CC2)c1[N+](=O)[O-],Potency,HEK293,820 nM (active)
same,max response,HaCat,0.662%
same,max response,KB-3-1,-21.9%
same,Potency,NIH3T3,731 nM (active)
CCCNc1ccc2ncc(-c3ccc4[nH]ncc4c3)n2n1,Potency,HEK293,1640 nM (active)
same,Potency,HaCat,411 nM (active)
same,Potency,KB-3-1,1300 nM (active)
same,Potency,NIH3T3,3260 nM (active)
CN(C)C1CCN(C(=O)c2ccc(NC(=O)Nc3ccc(-c4nc(N5CCOCC5)nc(N5CCOCC5)n4)cc3)cc2)CC1,Potency,HEK293,51.7 nM (active)
same,Potency,HaCat,116 nM (active)
same,Potency,KB-3-1,58 nM (active)
same,Potency,NIH3T3,130 nM (active)
Nc1ncnc2c1ncn2CCNCCCCCO,max response,HEK293,4.45%
same,max response,HaCat,-23.1%
same,outcome,KB-3-1,inactive
same,max response,NIH3T3,-0.352%
Cc1c(C(=O)N2CCOc3ccc(-c4ccc(N)nc4)cc3C2)ccc(S(C)(=O)=O)c1F,Potency,HEK293,5800 nM (active)
same,max response,HaCat,2.5%
same,Potency,KB-3-1,7310 nM (active)
same,Potency,NIH3T3,11600 nM (active)
C/C=C/C=C/C(O)=C1\C(=O)[C@]2(C)C3C(C(=O)CC/C=C/C)=C(O)C4(C)C1[C@]1(C)O[C@@]4(O)[C@@]3(C)O[C@@]12O,max response,HEK293,-0.736%
same,outcome,HaCat,inactive
same,max response,KB-3-1,8.54%
same,max response,NIH3T3,1.07%
CC(=O)N[C@H](Cc1ccc2ccccc2c1)C(=O)N[C@H](Cc1ccc(Cl)cc1)C(=O)N[C@H](Cc1cccnc1)C(=O)N[C@@H](CO)C(=O)N[C@@H](Cc1ccc(O)cc1)C(=O)N[C@H](CCCNC(N)=O)C(=O)N[C@@H](CC(C)C)C(=O)N[C@@H](CCCN=C(N)N)C(=O)N1CCC[C@H]1C(=O)N[C@H](C)C(N)=O (Ac-[d2Nal][dPhe(4-Cl)][d3Pal]SY[dCit]LRP[dA]-NH2),max response,HEK293,-0.834%
same,max response,HaCat,-5.33%
same,max response,KB-3-1,9.13%
same,max response,NIH3T3,4.07%
COC1=CC(=O)CC(C)C12Oc1cc(OC)cc(O)c1C2=O (stereo not given),max response,HEK293,0.0359%
same,max response,HaCat,4.13%
same,outcome,KB-3-1,inactive
same,outcome,NIH3T3,inactive
CCN(CC)Cc1ccc(C(=O)N(CCc2ccccc2OC)[C@@H]2CCNC2)cc1,Potency,HEK293,5630 nM (active)
same,max response,HaCat,-4.71%
same,Potency,KB-3-1,3990 nM (active)
same,Potency,NIH3T3,2520 nM (active)
C=C1C[C@]23C[C@H]1CC[C@H]2C1=C[C@H]2OC(=O)[C@@](C)([C@H]1[C@@H]3C(=O)O)[C@H]2O,max response,HEK293,4.48%
same,max response,HaCat,1.41%
same,outcome,KB-3-1,inactive
same,max response,NIH3T3,3.03%
COC(=O)C1=CO[C@@H](O)C2C(CO)=CCC12 (stereo not given in full),max response,HEK293,4.75%
same,max response,HaCat,-12%
same,max response,KB-3-1,-1.48%
same,max response,NIH3T3,-2.89%
C/C=C/C=C/C(O)=C1\C(O)=C(C)C(=O)[C@@]2(C)OC(=O)[C@@](C)(NC(=O)/C=C/C(=O)O)[C@@H]12,max response,HEK293,-6.48%
same,max response,HaCat,-17.6%
same,max response,KB-3-1,-1.41%
same,max response,NIH3T3,-1.65%
CC12CCC(=O)C=C1C(O)CC1C2C(O)CC2(C)C1CC[C@]2(O)C(=O)CO (stereo not given in full),max response,HEK293,-5.89%
same,max response,HaCat,0.87%
same,outcome,KB-3-1,inactive
same,max response,NIH3T3,0.282%
CC(C)C(NC(=O)c1ccc2ccccc2n1)C(=O)NC(CC(=O)O)C(=O)COc1c(F)cccc1F (stereo not given),max response,HEK293,-1.52%
same,max response,HaCat,-3.62%
same,max response,KB-3-1,2.53%
same,max response,NIH3T3,-0.522%
CC/C=C/CC1=C(CCCCC(CCC(=O)O)OC(C)=O)CCC1=O (stereo not given),max response,HEK293,-16.2%
same,max response,HaCat,-33.4%
same,max response,KB-3-1,-6.15%
same,max response,NIH3T3,-0.117%
CC(C)c1nnc(-c2ccc(-c3ccccc3)nc2)n1-c1cccc2nonc12,max response,HEK293,3.01%
same,max response,HaCat,4.99%
same,max response,KB-3-1,2.23%
same,max response,NIH3T3,4.73%
C=C1CC2C(C)(CCC(=O)O)C(C(C)(C)O)CCC2(C)C2C(=O)OC(C)(C(=O)OC)C(=O)C12C (stereo not given),max response,HEK293,3.75%
same,max response,HaCat,4.3%
same,outcome,KB-3-1,inactive
same,max response,NIH3T3,-2.52%
C=C[C@@](C)(O)CC/C=C(\C)C(=O)O[C@@H]1[C@@H]2O[C@]2(C)[C@H]2[C@H](O[C@@H]3O[C@H](CO)[C@@H](O)[C@H](O)[C@H]3O)OC=C[C@@]12O,max response,HEK293,0.966%
same,max response,HaCat,-5.52%
same,max response,KB-3-1,-1.11%
same,max response,NIH3T3,1.5%
C=C1CC[C@@H]2[C@](C)(CO[C@@H]3O[C@H](CO)[C@@H](O)[C@H](O)[C@H]3O)[C@H](O)CC[C@@]2(C)[C@@H]1C/C=C1/C(=O)OC[C@H]1O,max response,HEK293,-4.02%
same,max response,HaCat,3.39%
same,outcome,KB-3-1,inactive
same,max response,NIH3T3,2.12%
C=C(CO)C12OC1C1(C)C(=CC2=O)C(O)C(O)CC1C (stereo not given),max response,HEK293,-0.602%
same,max response,HaCat,-9.32%
same,max response,KB-3-1,3.94%
same,max response,NIH3T3,-6.8%
CC(=O)O[C@H]1CC(C)(C)CC2[C@@]13[C@H](O)C[C@]1(C)[C@@]2(CCC2[C@@]4(C)CC[C@H](O[C@@H]5OC[C@H](O[C@@H]6O[C@H](CO)[C@@H](O)[C@H](O)[C@H]6O[C@@H]6OC[C@@H](O)[C@H](O)[C@H]6O)[C@H](O)[C@H]5O[C@@H]5O[C@H](CO)[C@@H](O)[C@H](O)[C@H]5O)C(C)(C)C4CC[C@]21C)O[C@@H]3O (stereo not given in full),Potency,HEK293,1950 nM (active)
same,Potency,HaCat,3480 nM (active)
same,max response,KB-3-1,-24.8%
same,Potency,NIH3T3,2760 nM (active)
COc1cc2c(cc1OC)-c1[nH]nc(Nc3cccc(F)c3)c1C2,Potency,HEK293,130 nM (active)
same,Potency,HaCat,73.1 nM (active)
same,Potency,KB-3-1,164 nM (active)
same,Potency,NIH3T3,731 nM (active)
CC(=O)OC1C(OC(=O)c2ccccc2)C2C(C)(C)CC(=O)CC2(C)C23CCC(C)(C2)C(O)CC13 (stereo not given),max response,HEK293,-15.7%
same,max response,HaCat,1.97%
same,max response,KB-3-1,-13.9%
same,max response,NIH3T3,-5.55%
COc1cc(N2CCC(N3CCN(C)CC3)CC2)ccc1Nc1ncc(Cl)c(-c2c[nH]c3ccccc23)n1,Potency,HEK293,2910 nM (active)
same,Potency,HaCat,3660 nM (active)
same,Potency,KB-3-1,4610 nM (active)
same,Potency,NIH3T3,1460 nM (active)
COc1c/c(=C2\C=c3ccccc3=N2)[nH]/c1=C\c1[nH]c(C)cc1C,Potency,HEK293,1300 nM (active)
same,Potency,HaCat,4110 nM (active)
same,Potency,KB-3-1,2310 nM (active)
same,Potency,NIH3T3,6510 nM (active)
